SMILES strings stand for the structures. Active and inactive are the calls of the source. Rule for the calls: active = hit-call score of the fitted dose curve at least 0.9, where 1 is the maximum; inactive = score below 0.9.

Here are results for 36 compounds from PubChem BioAssay (EPA / NIEHS).

Read-out in one assay: Cyclin Dependent Kinase Inhibitor 1A (CDKN1A), CDKN1A (gene 1026)
Nature of the assay: LTEA_HepaRG_CDKN1A: Life Technologies and Expression Analysis (LTEA) Assay for Cyclin Dependent Kinase Inhibitor 1A (CDKN1A) using HepaRG (AID 2283450). The following applies: mRNA level, 48 h; actives raise or lower the signal. Put shortly:
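Cryopreserved HepaRG cells were plated and cultured 48 h, then switched to serum-free induction medium. Chemicals (eight half-log concentrations, top 100 uM, 0.5% DMSO) were applied for 48 h. Lysates underwent qRT-PCR for CDKN1A with housekeeping normalization.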
As to `CSC1=N[C@@](C)(c2ccccc2)C(=O)N1Nc1ccccc1`, the AC50 is 28.2 µM (active).
For `COP(=O)(OC)C(O)C(Cl)(Cl)Cl` (configuration not stated), the outcome was inactive.
`CCC(CC)Nc1c([N+](=O)[O-])cc(C)c(C)c1[N+](=O)[O-]`: the outcome was inactive.
The same measure, in the same setting: the same measure for `Nc1c(Cl)cc([N+](=O)[O-])cc1Cl`: “inactive”; for `CCCCOC(=O)c1ccccc1C(=O)O`: “inactive”; for `CCOP(=S)(OCC)OC(Cl)C(Cl)(Cl)Cl` (configuration not stated): “inactive”.
On the same count and under the same terms, the same measure for `CC1=NNC(=O)N(/N=C/c2cccnc2)C1`: “inactive”.
As to `CCc1cccc(CC)c1N(COC)C(=O)CCl`, the compound was classed as inactive.
Still for that read-out and setting: the same measure for `COP(=O)(OC)OC(Br)C(Cl)(Cl)Br` (configuration not stated): “inactive”.
The same measure, in the same setting: the same measure for `CCCCSP(=O)(SCCCC)SCCCC`: “inactive”; for `CN1COCN(Cc2cnc(Cl)s2)C1=N[N+](=O)[O-]`: “inactive”.
The same measure, in the same setting: under `CCOP(=O)(OCC)Oc1cc(C)nc(C(C)C)n1` stands “inactive”; under `CC(Oc1cccc(Cl)c1)C(=O)O` (configuration not stated), “inactive”; under `CCOP(=S)(Oc1cnc(C(C)(C)C)nc1)OC(C)C` (configuration not stated), “inactive”.
`CC[C@H](C)[C@H]1O[C@]2(C=C[C@@H]1C)C[C@@H]1C[C@@H](C/C=C(\C)[C@@H](O[C@H]3C[C@H](OC)[C@@H](O[C@H]4C[C@H](OC)[C@@H](NC)[C@H](C)O4)[C@H](C)O3)[C@@H](C)/C=C/C=C3\CO[C@@H]4[C@H](O)C(C)=C[C@@H](C(=O)O1)[C@]34O)O2`: the compound was classed as inactive.
As to `C[N+]1(C)CCCCC1`, the outcome was inactive.
The same measure, in the same setting: the same measure for `CCCCOC(=O)[C@@H](C)Oc1ccc(Oc2ccc(C#N)cc2F)cc1`: “inactive”; for `Cc1nn(-c2cc(NS(C)(=O)=O)c(Cl)cc2Cl)c(=O)n1C(F)F`: “inactive”.
Still for that read-out and setting: under `CN(C)[C@@H]1C(=O)C(C(N)=O)=C(O)[C@@]2(O)C(=O)C3=C(O)c4c(O)cccc4[C@@](C)(O)[C@H]3[C@H](O)[C@@H]12` stands “inactive”.
Still for that read-out and setting: the same measure for `CCOC(=O)CC(SP(=O)(OC)OC)C(=O)OCC` (configuration not stated): “inactive”.
As for `COc1cc(OC)nc(Sc2cccc(Cl)c2C(=O)O)n1`, the result was inactive.
The same measure, in the same setting: the same measure for `CCCOc1nn(C(=O)NS(=O)(=O)c2ccccc2C(=O)OC)c(=O)n1C`: “inactive”; for `CCOP(=S)(OCC)SCCSCC`: “inactive”.
Same read-out and setting: the same measure for `S=C1NCCN1`: “inactive”; for `CON=C(C(=O)OC)c1ccccc1CON=C(C)c1cccc(C(F)(F)F)c1`: “inactive”; for `COP(=O)(OC)SCn1c(=O)oc2cc(Cl)cnc21`: “inactive”.
Same read-out and setting: under `O=[N+]([O-])c1cc(C(F)(F)F)c(Cl)c([N+](=O)[O-])c1Nc1ncc(C(F)(F)F)cc1Cl` stands “inactive”; under `CCC(=O)Nc1ccc(Cl)c(Cl)c1`, “inactive”.
As to `Cc1ccn2nc(S(=O)(=O)Nc3c(F)cccc3F)nc2n1`, the outcome was inactive.
Same read-out and setting: the same measure for `N#CSCSC#N`: “inactive”.
Consider `C=C(C)[C@H]1Cc2c(ccc3c2O[C@@H]2COc4cc(OC)c(OC)cc4[C@@H]2C3=O)O1`, for which the AC50 is 1.41 µM (active).
For `CC(C)=CC1C(C(=O)OCN2C(=O)C3=C(CCCC3)C2=O)C1(C)C` (configuration not stated), the compound was classed as inactive.
Still for that read-out and setting: under `CCC(=NOC/C=C/Cl)C1=C(O)CC(C2CCOCC2)CC1=O` (configuration not stated) stands “inactive”; under `CC(=NC#N)N(C)Cc1ccc(Cl)nc1`, “inactive”.
Still for that read-out and setting: the same measure for `CC(C)[C@H](C(=O)O[C@H](C#N)c1cccc(Oc2ccccc2)c1)c1ccc(Cl)cc1`: “inactive”.
The same measure, in the same setting: the same measure for `CCOP(=O)(SC(C)CC)N1CCSC1=O` (configuration not stated): “inactive”.

Read-out in another assay: Cyclin D1 (CCND1), CCND1 (gene 595)
Put plainly: LTEA_HepaRG_CCND1: Life Technologies and Expression Analysis (LTEA) Assay for Cyclin D1 (CCND1) using HepaRG (AID 2283451).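 For AC50: differentiated human HepaRG liver cells in serum-free induction medium; TaqMan qRT-PCR transcript level normalised to ACTB GAPDH and POLR2A housekeeping genes.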 The following applies: mRNA level, 48 h; actives raise or lower the signal. An outline of the steps: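 Human liver HepaRG line; 48 h dosing, 8 conc. ≤100 uM, 0.5% DMSO; TaqMan qRT-PCR mRNA, 3 housekeeping genes; bidirectional curve fit vs DMSO.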
In the case of `CSC1=N[C@@](C)(c2ccccc2)C(=O)N1Nc1ccccc1`, the AC50 is 50 µM (active).
In the case of `COP(=O)(OC)C(O)C(Cl)(Cl)Cl` (configuration not stated), the compound was classed as inactive.
Turning to `CCC(CC)Nc1c([N+](=O)[O-])cc(C)c(C)c1[N+](=O)[O-]`, the result was inactive.
For `Nc1c(Cl)cc([N+](=O)[O-])cc1Cl`, the half-maximal activity concentration (AC50) was 50 µM (active).
For the compound `CCCCOC(=O)c1ccccc1C(=O)O`, the result was inactive.
`CCOP(=S)(OCC)OC(Cl)C(Cl)(Cl)Cl` (configuration not stated): the compound was called inactive.
The same measure, in the same setting: the same measure for `CC1=NNC(=O)N(/N=C/c2cccnc2)C1`: “inactive”; for `CCc1cccc(CC)c1N(COC)C(=O)CCl`: “inactive”; for `COP(=O)(OC)OC(Br)C(Cl)(Cl)Br` (configuration not stated): “inactive”.
Still for that read-out and setting: under `CCCCSP(=O)(SCCCC)SCCCC` stands “inactive”.
Same read-out and setting: the same measure for `CN1COCN(Cc2cnc(Cl)s2)C1=N[N+](=O)[O-]`: “inactive”.
With `CCOP(=O)(OCC)Oc1cc(C)nc(C(C)C)n1`, the compound was called inactive.
Take `CC(Oc1cccc(Cl)c1)C(=O)O` (configuration not stated): the call was inactive.
With `CCOP(=S)(Oc1cnc(C(C)(C)C)nc1)OC(C)C` (configuration not stated), the AC50 was 50 µM (active).
The same measure, in the same setting: under `CC[C@H](C)[C@H]1O[C@]2(C=C[C@@H]1C)C[C@@H]1C[C@@H](C/C=C(\C)[C@@H](O[C@H]3C[C@H](OC)[C@@H](O[C@H]4C[C@H](OC)[C@@H](NC)[C@H](C)O4)[C@H](C)O3)[C@@H](C)/C=C/C=C3\CO[C@@H]4[C@H](O)C(C)=C[C@@H](C(=O)O1)[C@]34O)O2` stands 87.5 µM (active).
Regarding `C[N+]1(C)CCCCC1`, the compound was classed as inactive.
Same read-out and setting: the same measure for `CCCCOC(=O)[C@@H](C)Oc1ccc(Oc2ccc(C#N)cc2F)cc1`: “inactive”.
Consider `Cc1nn(-c2cc(NS(C)(=O)=O)c(Cl)cc2Cl)c(=O)n1C(F)F`, for which the outcome was inactive.
The same measure, in the same setting: the same measure for `CN(C)[C@@H]1C(=O)C(C(N)=O)=C(O)[C@@]2(O)C(=O)C3=C(O)c4c(O)cccc4[C@@](C)(O)[C@H]3[C@H](O)[C@@H]12`: “inactive”; for `CCOC(=O)CC(SP(=O)(OC)OC)C(=O)OCC` (configuration not stated): “inactive”.
Still for that read-out and setting: the same measure for `COc1cc(OC)nc(Sc2cccc(Cl)c2C(=O)O)n1`: “inactive”; for `CCCOc1nn(C(=O)NS(=O)(=O)c2ccccc2C(=O)OC)c(=O)n1C`: “inactive”.
Same read-out and setting: the same measure for `CCOP(=S)(OCC)SCCSCC`: “inactive”; for `S=C1NCCN1`: “inactive”; for `CON=C(C(=O)OC)c1ccccc1CON=C(C)c1cccc(C(F)(F)F)c1`: “inactive”.
With `COP(=O)(OC)SCn1c(=O)oc2cc(Cl)cnc21`, the AC50 was 78.5 µM (active).
Consider `O=[N+]([O-])c1cc(C(F)(F)F)c(Cl)c([N+](=O)[O-])c1Nc1ncc(C(F)(F)F)cc1Cl`, for which the AC50 is 14.8 µM (active).
Still for that read-out and setting: under `CCC(=O)Nc1ccc(Cl)c(Cl)c1` stands 50 µM (active).
For `Cc1ccn2nc(S(=O)(=O)Nc3c(F)cccc3F)nc2n1`, the outcome was inactive.
Same read-out and setting: the same measure for `N#CSCSC#N`: “inactive”.
Regarding `C=C(C)[C@H]1Cc2c(ccc3c2O[C@@H]2COc4cc(OC)c(OC)cc4[C@@H]2C3=O)O1`, the AC50 is 22.8 µM (active).
As for `CC(C)=CC1C(C(=O)OCN2C(=O)C3=C(CCCC3)C2=O)C1(C)C` (configuration not stated), the call was inactive.
`CCC(=NOC/C=C/Cl)C1=C(O)CC(C2CCOCC2)CC1=O` (configuration not stated): the AC50 is 0.414 µM (active).
With `CC(=NC#N)N(C)Cc1ccc(Cl)nc1`, the call was inactive.
Same read-out and setting: the same measure for `CC(C)[C@H](C(=O)O[C@H](C#N)c1cccc(Oc2ccccc2)c1)c1ccc(Cl)cc1`: “inactive”; for `CCOP(=O)(SC(C)CC)N1CCSC1=O` (configuration not stated): “inactive”.

For orientation: AC50 means the concentration giving half of the maximal activity seen.
